SMILES strings stand for the structures. Records with an inconclusive call do not appear. Active and inactive are the calls of the source. Unless noted, the rule behind the calls is not given here.

The nature of experiment [1]: qHTS profiling of the MIPE4 collection as inhibitors of Plasmodium falciparum (DD2) proliferation (AID 743345). As to conditions: P. falciparum Dd2 in erythrocytes, SYBR Green DNA, 72 h; at 28.5 µM (top of the series) unless noted. Summed up: (§1)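 Parasite DNA was quantified by SYBR Green I fluorescence (ex 485, em 535 nm) after overnight lysis in saponin/Triton buffer at room temperature. Cultures at 0.3% parasitemia and 2.5% hematocrit were first exposed to compound for 72 h at 37 C; signals were normalised to artemisinin (0.29 uM) and vehicle wells.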
(Quantitative high-throughput screening tests each substance at several concentrations.)

Experiment [2] is described as follows: qHTS profiling of the MIPE4 collection as inhibitors of Plasmodium falciparum (DD2) proliferation (Rep 2) (AID 743346). The note with it: P. falciparum Dd2 in erythrocytes, SYBR Green DNA, 72 h; at 28.5 µM (top of the series) unless noted. Summed up:
as §1

A short description of experiment [3]: qHTS profiling of the MIPE4 collection as inhibitors of Plasmodium falciparum (HB3) proliferation (AID 743347).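 Note: plate controls were DMSO vehicle wells for no effect and artemisinin wells for full effect.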 The note with it: P. falciparum HB3 in erythrocytes, SYBR Green DNA, 72 h; at 28.5 µM (top of the series) unless noted. Summed up:
as §1

Experiment [4] can be described thus: High-throughput drug toxicity screening in the BPDCN cell line Gen2.2 (AID 1224824).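 Note: cells exposed to compounds for 48 h before reading.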 The note with it: Gen2.2 BPDCN cells; at 45.8 µM (top of the series) unless noted. Summed up: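 CellTiter-Glo luminescence after 48 h compound exposure of Gen2.2 cells; percent activity set with DMSO as 100% and bortezomib (9.2 uM final) as 0%. Cells seeded at 500 per well, RPMI + 10% FBS, 37 °C.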

Experiment [5] can be described thus: High-throughput drug toxicity screening in the BPDCN cell line Cal-1 (AID 1224825). As to conditions: Cal-1 BPDCN cell viability, qHTS; at 45.8 µM (top of the series) unless noted. Summed up:
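CellTiter-Glo luminescence after 48 h compound exposure; percent activity scaled with DMSO as 100% and bortezomib (9.2 uM final) as 0%. Cal-1 cells seeded at 500/well in RPMI, 10% FBS, no phenol red.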

Experiment [6] is described as follows: qHTS Screen of the MIPE 4.0 Collection Against Ewings Sarcoma (TC71) (AID 1259253; active = well fitted inhibition curve with a large enough effect; note: nearly all actives have a fitted effect of over 40% in size; note: potency is the fitted concentration of half-maximal effect). Summed up: (§2)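 Dose series incubated 48 h with cells in RPMI plus 5% FBS, glutamine and penicillin/streptomycin; cell viability then quantified via CellTiter-Glo.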
Experiment [7] is described as follows: qHTS Screen of the MIPE 4.0 Collection Against Ewings Sarcoma (EW8) (AID 1259255; active = well fitted inhibition curve with a large enough effect; note: nearly all actives have a fitted effect of over 35% in size; note: potency is the fitted concentration of half-maximal effect;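 for viability: 100% = DMSO-treated cells and 0% = medium-only wells without cells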). Summed up:
as §2

Experiment [8] can be described thus: qHTS assay for measurement of the activity of small molecule inhibitors on Zika virus induced Caspase-3 activity in human astrocytoma cells (AID 1224859; active = well fitted inhibition curve with a large enough effect; note: potency is the fitted concentration of half-maximal effect). Summed up:
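Human SNB-19 astrocytoma cells in RPMI 1640 with 10% FBS receive compound one hour ahead of Zika virus at 2 FFU/cell. After 6 h infection, caspase-3/7 activity is detected by Caspase-Glo luminescence.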

Experiment [9] in a line: qHTS Screen of the MIPE 4.0 Collection Against Ewings Sarcoma (RDES) (AID 1259252; active = well fitted inhibition curve with a large enough effect; note: nearly all actives have a fitted effect of over 35% in size; note: potency is the fitted concentration of half-maximal effect). Summed up: as §2

In turn, `Cc1ccc([N+](=O)[O-])cc1S(=O)(=O)N(C)N=Cc1cnc2ccc(Br)cn12` registered a parasite growth remaining, % of DMSO control (lower = more inhibition) in [1] of 11.3%. Besides, the parasite growth, % of control (lower = inhibition) in experiment [2] was determined as 20.1%. This molecule returned a growth, % of control in experiment [3] of 3.45%. For the same molecule, in [4], the cell viability, % of control (lower = more cytotoxic) is 28.8%. This molecule also gave a viability (% of control) in experiment [5] of 3.92%. Further, the Potency in experiment [6] is 20.9 nM (active); in [7] it was 37.2 nM (active).
In [1], `CN1C(C(=O)Nc2ccccn2)=C(O)c2sc(Cl)cc2S1(=O)=O` displayed a parasite growth remaining, % of DMSO control (lower = more inhibition) of 86.4%. In addition, the parasite growth, % of control (lower = inhibition) in experiment [2] amounted to 50.9%. The molecule further had a growth, % of control in experiment [3] of 69.3%. Further, the cell viability, % of control (lower = more cytotoxic) in [4] came to 59.6%. The molecule further yielded a viability (% of control) in [5] of 71.2%. Besides, the Potency result in experiment [8] is “inactive”. For the same molecule, the results for the Potency in experiment [9], in experiment [6] and in experiment [7] were 3.32 µM (active), 3720 nM (active) and 20900 nM (active), respectively.
`Cc1cn([C@@H]2O[C@H](CO)[C@@H](O)[C@H]2F)c(=O)[nH]c1=O` gave a parasite growth remaining, % of DMSO control (lower = more inhibition) in experiment [1] of 94.7%. This molecule also yielded a parasite growth, % of control (lower = inhibition) in experiment [2] of 78.6%. In [3], this molecule yielded a growth, % of control of 323%. Further, the cell viability, % of control (lower = more cytotoxic) in experiment [4] is 189%. This molecule also came in with a viability (% of control) in experiment [5] of 72.5%. Moreover, the Potency result in experiment [8], in experiment [9], in experiment [6] and in [7] was “inactive” each time.
In the case of `O=C(Nc1cc2cc[nH]c2cn1)c1ccccc1`, the parasite growth remaining, % of DMSO control (lower = more inhibition) in experiment [1] is 88%. The same molecule had a parasite growth, % of control (lower = inhibition) in experiment [2] of 39.2%. In experiment [3], this molecule displayed a growth, % of control of 75.4%. Further, in experiment [4], the cell viability, % of control (lower = more cytotoxic) was found to be 13.5%. The viability (% of control) in experiment [5] was 8.25%. Further, the Potency in experiment [8] is 5.26 µM (active); in [9] it was 13.2 µM (active); in experiment [6] it was 13200 nM (active); in experiment [7] it was 14800 nM (active).
As to `C[C@@H](Cc1cc2c(c(C(N)=O)c1)N(CCCO)CC2)NCCOc1ccccc1OCC(F)(F)F`, in experiment [1], the parasite growth remaining, % of DMSO control (lower = more inhibition) was found to be 84%. In experiment [2], the parasite growth, % of control (lower = inhibition) came out at 58.3%. The molecule further yielded a growth, % of control in [3] of 85.9%. Also, the cell viability, % of control (lower = more cytotoxic) in experiment [4] was 183%. In addition, in [5], the viability (% of control) turned out to be 97.3%. In addition, the Potency result in experiment [6] and in experiment [7] was “inactive” in each case.
With `NS(=O)(=O)OC[C@@H]1C[C@@H](n2ccc3c(N[C@H]4CCc5ccccc54)ncnc32)C[C@H]1O`, the parasite growth remaining, % of DMSO control (lower = more inhibition) in experiment [1] was 92.9%. The same molecule displayed a parasite growth, % of control (lower = inhibition) in [2] of 46.9%. The molecule further showed a growth, % of control in [3] of 51%. Moreover, the cell viability, % of control (lower = more cytotoxic) in experiment [4] was 6.59%. Besides, in [5], the viability (% of control) stood at 2.9%. The Potency result in experiment [8] was “inactive”. Also, the Potency is 264 nM (active) in experiment [6] and 132 nM (active) in experiment [7].
`C[C@]12C=CC(=O)N[C@@H]1CC[C@H]1[C@H]3CC[C@@H](C(=O)Nc4cc(C(F)(F)F)ccc4C(F)(F)F)[C@@]3(C)CC[C@@H]12` yielded a parasite growth remaining, % of DMSO control (lower = more inhibition) in [1] of 9.12%. The same molecule came in with a parasite growth, % of control (lower = inhibition) in experiment [2] of 23.9%. For the same molecule, the growth, % of control in experiment [3] was 26.4%. Besides, the cell viability, % of control (lower = more cytotoxic) in [4] stood at 58.7%. In [5], the viability (% of control) was 93%. Besides, the Potency result in experiment [8], in experiment [6] and in experiment [7] was “inactive” each time.
Take `O=S(=O)(O)CCSSCCS(=O)(=O)O`: in experiment [1], the parasite growth remaining, % of DMSO control (lower = more inhibition) came out at 89%. This molecule yielded a parasite growth, % of control (lower = inhibition) in experiment [2] of 69.9%. In experiment [3], the growth, % of control is 76%. The cell viability, % of control (lower = more cytotoxic) in experiment [4] turned out to be 33.7%. This molecule also came in with a viability (% of control) in [5] of 35.3%. Further, the Potency entry in [8], in experiment [6] and in experiment [7] was “inactive” throughout.
In the case of `Cn1cc(CNCC2CCN(c3ncc(C(=O)NO)cn3)CC2)c2ccccc21`, the parasite growth remaining, % of DMSO control (lower = more inhibition) in experiment [1] turned out to be 7.34%. In experiment [2], this molecule gave a parasite growth, % of control (lower = inhibition) of 8.03%. This molecule yielded a growth, % of control in experiment [3] of 7.88%. In experiment [4], the cell viability, % of control (lower = more cytotoxic) was determined as 12.7%. In experiment [5], this molecule yielded a viability (% of control) of 4.24%. Also, in experiment [8], the Potency result is “inactive”. Besides, the values for the Potency in [9], in experiment [6] and in experiment [7] were 0.0332 µM (active), 33.2 nM (active) and 33.2 nM (active), respectively.

(Values after PubChem BioAssay (NCATS).)
